Results from PubChem BioAssay (NCI).
About 79,000 compounds went through this panel and 15% of them were active in at least one assay; those are over-represented in the sample as a whole. Active and inactive are the calls of the source. Rule as the data show it: active = growth inhibition above about 70%; inactive = the rest.

Tests used:
[1] = NCI Yeast Anticancer Drug Screen. Data for the rad50 strain (AID 155);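 also: 0% = growth of vehicle-only cultures of the same strain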; settings: S. cerevisiae rad50 strain growth inhibition, active compounds read high
How it was run: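 Readout: growth inhibition relative to vehicle-treated cultures. Compound exposure was carried out in a genetically defined yeast strain deficient in DNA damage repair.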

[2] = NCI Yeast Anticancer Drug Screen. Data for the mec2-1 strain (AID 157); settings: S. cerevisiae mec2-1 strain, active compounds read high
How it was run: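 Growth inhibition is read against vehicle-treated controls after compound exposure of the mec2-1 yeast strain, which is defective in DNA damage repair or cell cycle control.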

[3] = NCI Yeast Anticancer Drug Screen. Data for the sgs1 mgt1 strain (AID 161);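 also: 0% = growth of cultures given vehicle only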; settings: S. cerevisiae sgs1 mgt1 strain, active compounds read high
How it was run: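 This yeast growth screen uses a strain with defined DNA-repair lesions; compound-treated growth is compared with vehicle-treated growth.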

[4] = NCI Yeast Anticancer Drug Screen. Data for the cln2 rad14 strain (AID 165);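 also: 0% = growth equal to vehicle treated cultures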; settings: S. cerevisiae cln2 rad14 strain, active compounds read high
How it was run: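 Growth inhibition, relative to vehicle-treated controls, is the read-out. The test organism is a yeast strain with defined genetic alterations, cln2 rad14.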

[5] = NCI Yeast Anticancer Drug Screen. Data for the bub3 strain (AID 167); settings: S. cerevisiae bub3 mutant strain, active compounds read high
How it was run: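 Readout: yeast growth inhibition, expressed relative to vehicle-only wells. The test organism is a mutant strain from a panel with lesions in DNA repair or checkpoint genes.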

[6] = NCI Yeast Anticancer Drug Screen. Data for the mlh1 rad18 strain (AID 175); settings: S. cerevisiae mlh1 rad18 strain growth inhibition, active compounds read high
How it was run: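 Cells of a genetically altered yeast strain, deficient in DNA damage repair, were treated with compound. Their growth was then compared with that of vehicle-treated cultures to give inhibition.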

[7] = at 5.0 µM (retest, dose inferred, filed as 0.5)
[8] = at 50.0 µM (retest, dose inferred, filed as 5.0)

Measured: growth inhibition

CCCC1CCCC1(CC(=O)c1ccccc1)C(=O)O (configuration not stated)
inactive: [1]; [7] 21% | [1]; [8] 52% | [2]; [7] 19% | [2]; [8] 46% | [2]; at 50.0 µM 64.8% | [3]; [7] 25% | [3]; [8] 47% | [4]; [7] 24% | [4]; [8] 54% | [5]; [7] 63% | [6]; [7] 47%
active: [1]; at 50.0 µM 70.3% | [3]; at 50.0 µM 81.7% | [4]; at 50.0 µM 82.3% | [5]; [8] 76% | [5]; at 50.0 µM 90.2% | [6]; [8] 72% | [6]; at 50.0 µM 82.5%

COC12C(COC(N)=O)C3=C(C(=O)C(C)=C(N)C3=O)N1CC1C2N1C(=O)c1ccc(Cl)c(Cl)c1 (configuration not stated)
inactive: [1]; [7] 32% | [2]; [7] 29% | [3]; [7] 12% | [4]; [7] 11% | [5]; [7] 22% | [6]; [7] 37%
active: [1]; [8] 93% | [1]; at 50.0 µM 82.2% | [2]; [8] 96% | [2]; at 50.0 µM 85.3% | [3]; [8] 95% | [3]; at 50.0 µM 89.2% | [4]; [8] 94% | [4]; at 50.0 µM 80.5% | [5]; [8] 95% | [5]; at 50.0 µM 83.8% | [6]; [8] 95% | [6]; at 50.0 µM 88%

OC(COc1ccc(Cl)cc1)CN1CCN(c2cccc(Cl)c2)CC1 (configuration not stated)
inactive: [1]; [7] 20% | [2]; [7] 37% | [4]; [7] 20% | [5]; [7] 25% | [6]; [7] 62%
active: [1]; [8] 99% | [1]; at 50.0 µM 95.8% | [2]; [8] 100% | [2]; at 50.0 µM 93.9% | [3]; [7] 80% | [3]; [8] 100% | [3]; at 50.0 µM 98.5% | [4]; [8] 99% | [4]; at 50.0 µM 85.8% | [5]; [8] 98% | [5]; at 50.0 µM 95.5% | [6]; [8] 99% | [6]; at 50.0 µM 96.3%

COC(=O)[C@@]12OC[C@]34[C@H]([C@@H](O)[C@@H]1O)[C@@]1(C)CC(=O)C(OC(=O)CC(=O)OC5=C(C)[C@@H]6C[C@H]7OC(=O)[C@H](OC(=O)/C=C(\C)C(C)C)[C@H]8[C@]9(C(=O)OC)OC[C@]78[C@H]([C@@H](O)[C@@H]9O)[C@@]6(C)CC5=O)=C(C)[C@@H]1C[C@H]3OC(=O)[C@H](OC(=O)/C=C(\C)C(C)C)[C@@H]24
active: [1]; [8] 98% | [1]; at 50.0 µM 90.3% | [2]; [8] 99% | [2]; at 50.0 µM 92.3% | [3]; [8] 98% | [3]; at 50.0 µM 92.5% | [4]; [8] 98% | [4]; at 50.0 µM 89.6% | [5]; [8] 99% | [5]; at 50.0 µM 92.2% | [6]; [8] 97% | [6]; at 50.0 µM 84.5%
inactive: [1]; [7] 45% | [2]; [7] 43% | [3]; [7] 42% | [4]; [7] 49% | [5]; [7] 57% | [6]; [7] 58%

C/C(=N\NC(=S)NCCCNC(=S)N/N=C(\C)c1ccccn1)c1ccccn1
inactive: [1]; [7] 8% | [1]; [8] 66% | [2]; [7] 9% | [3]; [7] 10% | [4]; [7] 18% | [5]; [7] 0% | [5]; [8] 60% | [6]; [7] 17%
active: [1]; at 50.0 µM 82.5% | [2]; [8] 75% | [2]; at 50.0 µM 82.4% | [3]; [8] 77% | [3]; at 50.0 µM 86.2% | [4]; [8] 78% | [4]; at 50.0 µM 83.3% | [5]; at 50.0 µM 83.1% | [6]; [8] 85% | [6]; at 50.0 µM 88.9%

CC12CCC(O)CC1=CCC1C2CCC2(C)c3nc(C#N)c(=N)n(O)c3CC12 (configuration not stated)
active: [1]; [8] 96% | [1]; at 50.0 µM 98.5% | [2]; [8] 71% | [2]; at 50.0 µM 98.7% | [3]; [8] 93% | [3]; at 50.0 µM 99.2% | [4]; [8] 89% | [4]; at 50.0 µM 98.5% | [5]; [8] 81% | [5]; at 50.0 µM 98% | [6]; [8] 85% | [6]; at 50.0 µM 99.2%
inactive: [1]; [7] 12% | [2]; [7] 0% | [3]; [7] 6% | [4]; [7] 4% | [5]; [7] 1% | [6]; [7] 44%

OC1c2cccn2-c2cc(Cl)ccc2SC1c1ccccc1 (configuration not stated)
active: [1]; [8] 97% | [1]; at 50.0 µM 97% | [2]; [8] 98% | [2]; at 50.0 µM 82.3% | [3]; [8] 97% | [3]; at 50.0 µM 96.2% | [4]; [8] 97% | [4]; at 50.0 µM 93.2% | [5]; [8] 97% | [5]; at 50.0 µM 95.6% | [6]; [8] 97% | [6]; at 50.0 µM 94.8%
inactive: [1]; [7] 2% | [2]; [7] 1% | [3]; [7] 15% | [4]; [7] -7% | [5]; [7] 24% | [6]; [7] 8%

Cc1cc(=Nc2ccc3c(c2)c(N)cc(C)[n+]3C)nc(N)n1C
inactive: [3]; [8] 61%
active: [1]; [7] 84% | [1]; [8] 88% | [1]; at 50.0 µM 97.1% | [2]; [7] 78% | [2]; [8] 95% | [2]; at 50.0 µM 92.5% | [3]; [7] 78% | [3]; at 50.0 µM 95.2% | [4]; [7] 83% | [4]; [8] 85% | [4]; at 50.0 µM 91.9% | [5]; [7] 75% | [5]; [8] 87% | [5]; at 50.0 µM 89.1% | [6]; [7] 83% | [6]; [8] 90% | [6]; at 50.0 µM 97.5%

COC12C=CC(CC1)C1=C2C(=O)c2nc(C)c(C)nc2C1=O (configuration not stated)
inactive: [1]; [7] -1% | [1]; [8] 27% | [1]; at 50.0 µM 30.8% | [2]; [7] 9% | [2]; [8] 20% | [2]; at 50.0 µM 7.5% | [3]; [7] -1% | [3]; [8] 39% | [3]; at 50.0 µM 33.6% | [4]; [7] 21% | [4]; [8] 3% | [4]; at 50.0 µM 20.8% | [5]; [7] 5% | [5]; [8] 8% | [5]; at 50.0 µM 20.8% | [6]; [7] 12% | [6]; [8] 52% | [6]; at 50.0 µM 34.2%
